Results filed as inconclusive are left out. Unmarked numbers belong to inactive results. Activity calls are given as the source filed them. Calls follow the shape of the dose curve; as a rule, active = well fitted cell-killing curve with a large enough effect; inconclusive = small, poorly fitted or top-dose-only effect; inactive = flat fitted curve, though single readings scatter.
Experiment: Cell Viability - LYMP2-015 (AID 971);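 also: 0% = DMSO only and full effect = 92 µM tetraoctylammonium bromide; nearly all actives have a fitted effect of over 55% in size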
Settings: LYMP2-015 lymphoblastoid cell viability; series mostly up to 92.2 µM; activity change, negative = lower viability: at the top concentration
How it was run: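 Human lymphoblastoid cells (2500/well) in complete medium were preincubated 5 hr at 37 C, then compound-treated 24 hr at 37 C. Intracellular ATP was read by CellTiter-Glo luminescence after 30 min at room temperature; AC50 came from Hill-equation concentration-response fits.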

Compound | activity change, negative = lower viability
NC(=Nc1ccccc1)Nc1ccccc1 | -9.14%
CN=C(NC#N)NCCSCc1nc[nH]c1C | -17.4%
COc1ccc(CN(CCN(C)C)c2ccccn2)cc1 | -21.1%
CCCCOCCOCCOCc1cc2c(cc1CCC)OCO2 | -12.1%
Nc1nc(N)c2nc(-c3ccccc3)c(N)nc2n1 | -29.5%
NC(=O)N1c2ccccc2C=Cc2ccccc21 | -11.1%
O=c1[nH]c(=O)n([C@H]2C[C@H](O)[C@@H](CO)O2)cc1Br | -14.3%
CCCCNC(=O)NS(=O)(=O)c1ccc(C)cc1 | -20%
COc1cc(Cc2cnc(N)nc2N)cc(OC)c1OC | -19.5%

Experiment: Cell Viability - LYMP2-017 (AID 972); also: % is scaled to controls: 0 for no effect and ±100 for the full control effect; nearly all actives have a fitted effect of over 55% in size
Settings: LYMP2-017 lymphoblastoid cell viability; series mostly up to 92.2 µM; activity change, negative = cytotoxicity: at the top concentration
How it was run: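 Human lymphoblastoid cells (2500/well) were seeded in complete medium, held 5 hr at 37 C, then exposed to compounds for 24 hr at 37 C. Intracellular ATP was read by CellTiter-Glo luminescence after 30 min at room temperature, with AC50 values from Hill-equation fits.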

Compound | activity change, negative = cytotoxicity
NC(=Nc1ccccc1)Nc1ccccc1 | -8.06%
CN=C(NC#N)NCCSCc1nc[nH]c1C | -5.72%
COc1ccc(CN(CCN(C)C)c2ccccn2)cc1 | -12.1%
CCCCOCCOCCOCc1cc2c(cc1CCC)OCO2 | -11%
NC(=O)N1c2ccccc2C=Cc2ccccc21 | -14.6%
O=c1[nH]c(=O)n([C@H]2C[C@H](O)[C@@H](CO)O2)cc1Br | -0.897%
CCCCNC(=O)NS(=O)(=O)c1ccc(C)cc1 | -15%
COc1cc(Cc2cnc(N)nc2N)cc(OC)c1OC | -8.92%

Experiment: Cell Viability - LYMP2-019 (AID 973);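 also: 0% = DMSO alone and full effect = 92 µM tetraoctylammonium bromide; nearly all actives have a fitted effect of over 55% in size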
Settings: LYMP2-019 lymphoblastoid cell line viability; series mostly up to 92.2 µM; activity change, negative = cytotoxicity: at the top concentration
How it was run: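 Human lymphoblastoid cells were seeded at 2500 cells/well, preincubated 5 hr at 37 C, then exposed to compounds for 24 hr at 37 C in complete medium. Intracellular ATP was measured by CellTiter-Glo luminescence; AC50 from Hill fits.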

Compound | activity change, negative = cytotoxicity
NC(=Nc1ccccc1)Nc1ccccc1 | -25.7%
CN=C(NC#N)NCCSCc1nc[nH]c1C | -10.6%
COc1ccc(CN(CCN(C)C)c2ccccn2)cc1 | -23.6%
CCCCOCCOCCOCc1cc2c(cc1CCC)OCO2 | -12.3%
Nc1nc(N)c2nc(-c3ccccc3)c(N)nc2n1 | -27.2%
NC(=O)N1c2ccccc2C=Cc2ccccc21 | 1.81%
O=c1[nH]c(=O)n([C@H]2C[C@H](O)[C@@H](CO)O2)cc1Br | -16.1%
CCCCNC(=O)NS(=O)(=O)c1ccc(C)cc1 | -13.4%
COc1cc(Cc2cnc(N)nc2N)cc(OC)c1OC | -5.87%

Experiment: Cell Viability - LYMP2-021 (AID 974);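 also: compound exposure lasts 24 hours at 37 °C; % is scaled to controls: 0 for no effect and ±100 for the full control effect; nearly all actives have a fitted effect of over 55% in size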
Settings: LYMP2-021 lymphoblastoid cells viability; series mostly up to 92.2 µM; activity change, negative = cytotoxicity: at the top concentration
How it was run: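 Human lymphoblastoid cells (2500/well) were preincubated 5 hr at 37 C, then exposed to compounds for 24 hr at 37 C in complete medium. Intracellular ATP was read by CellTiter-Glo luminescence; AC50 came from Hill-equation fits of concentration-response data.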

Compound | activity change, negative = cytotoxicity
NC(=Nc1ccccc1)Nc1ccccc1 | -13.3%
CN=C(NC#N)NCCSCc1nc[nH]c1C | -0.71%
COc1ccc(CN(CCN(C)C)c2ccccn2)cc1 | -20.8%
CCCCOCCOCCOCc1cc2c(cc1CCC)OCO2 | -5.08%
Nc1nc(N)c2nc(-c3ccccc3)c(N)nc2n1 | -29.6%
NC(=O)N1c2ccccc2C=Cc2ccccc21 | -4.51%
O=c1[nH]c(=O)n([C@H]2C[C@H](O)[C@@H](CO)O2)cc1Br | -6.67%
CCCCNC(=O)NS(=O)(=O)c1ccc(C)cc1 | -1.12%
COc1cc(Cc2cnc(N)nc2N)cc(OC)c1OC | -0.915%

Experiment: Cell Viability - LYMP2-023 (AID 975)
Settings: LYMP2-023 lymphoblastoid cell viability; series mostly up to 92.2 µM; activity change, negative = cytotoxicity: at the top concentration
How it was run: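 Human lymphoblastoid cells (2500/well) were preincubated 5 hr at 37 C, then exposed to compounds for 24 hr at 37 C in complete medium. Cellular ATP was read by CellTiter-Glo luminescence, and AC50 came from Hill-equation fits.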

Compound | activity change, negative = cytotoxicity
NC(=Nc1ccccc1)Nc1ccccc1 | 4.31%
CN=C(NC#N)NCCSCc1nc[nH]c1C | -6.68%
COc1ccc(CN(CCN(C)C)c2ccccn2)cc1 | -2.3%
CCCCOCCOCCOCc1cc2c(cc1CCC)OCO2 | 1.63%
Nc1nc(N)c2nc(-c3ccccc3)c(N)nc2n1 | -17.2%
NC(=O)N1c2ccccc2C=Cc2ccccc21 | 0.134%
O=c1[nH]c(=O)n([C@H]2C[C@H](O)[C@@H](CO)O2)cc1Br | 0.202%
CCCCNC(=O)NS(=O)(=O)c1ccc(C)cc1 | -3.21%
COc1cc(Cc2cnc(N)nc2N)cc(OC)c1OC | -5.96%

Experiment: Cell Viability - LYMP2-025 (AID 976);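 also: plate controls were DMSO only for no effect and tetraoctylammonium bromide control for full effect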
Settings: LYMP2-025 lymphoblastoid cell viability; series mostly up to 92.2 µM; activity change, negative = cytotoxicity: at the top concentration
How it was run: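 Human lymphoblastoid LYMP2-025 cells (2500/well) were pre-incubated 5 hr at 37 C, then treated with compounds for 24 hr at 37 C in complete medium. Viability was read as intracellular ATP by CellTiter-Glo luminescence; AC50 from Hill fits.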

Compound | activity change, negative = cytotoxicity
NC(=Nc1ccccc1)Nc1ccccc1 | -9.21%
CN=C(NC#N)NCCSCc1nc[nH]c1C | -5.75%
COc1ccc(CN(CCN(C)C)c2ccccn2)cc1 | -8.52%
CCCCOCCOCCOCc1cc2c(cc1CCC)OCO2 | -5.41%
Nc1nc(N)c2nc(-c3ccccc3)c(N)nc2n1 | -16.1%
NC(=O)N1c2ccccc2C=Cc2ccccc21 | -10.3%
O=c1[nH]c(=O)n([C@H]2C[C@H](O)[C@@H](CO)O2)cc1Br | -5.92%
CCCCNC(=O)NS(=O)(=O)c1ccc(C)cc1 | -8.39%
COC(=O)[C@H]1[C@H]2C[C@@H]3c4[nH]c5cc(OC)ccc5c4CCN3C[C@H]2C[C@@H](OC(=O)c2cc(OC)c(OC)c(OC)c2)[C@@H]1OC | -21.3%
COc1cc(Cc2cnc(N)nc2N)cc(OC)c1OC | -5.37%

Experiment: Cell Viability - LYMP2-002 (AID 977);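 also: compound exposure lasted 24 h at 37 °C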; also: potency is read from the fitted curve at half-maximal effect;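 as to activity change, negative = cytotoxic: plate controls were DMSO only for no effect and 92 µM tetraoctylammonium bromide for full effect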
Settings: LYMP2-002 lymphoblastoid cell viability, qHTS; series mostly up to 92.2 µM; activity change, negative = cytotoxic: at the top concentration
How it was run: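 Cytotoxicity is scored as concentration-dependent loss of cellular ATP in a human lymphoblastoid line after 24 hr compound treatment at 37 C. AC50 is obtained by modelling concentration-response data with the Hill equation.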

Compound | activity change, negative = cytotoxic | Potency
NC(=Nc1ccccc1)Nc1ccccc1 | -0.55% | –
CN=C(NC#N)NCCSCc1nc[nH]c1C | 0.805% | –
COc1ccc(CN(CCN(C)C)c2ccccn2)cc1 | -22.7% | –
CCCCOCCOCCOCc1cc2c(cc1CCC)OCO2 | -16.1% | –
Nc1nc(N)c2nc(-c3ccccc3)c(N)nc2n1 | -24.7% | –
NC(=O)N1c2ccccc2C=Cc2ccccc21 | -2.21% | –
O=c1[nH]c(=O)n([C@H]2C[C@H](O)[C@@H](CO)O2)cc1Br | 3.84% | –
CCCCNC(=O)NS(=O)(=O)c1ccc(C)cc1 | -3.95% | –
COC(=O)[C@H]1[C@H]2C[C@@H]3c4[nH]c5cc(OC)ccc5c4CCN3C[C@H]2C[C@@H](OC(=O)c2cc(OC)c(OC)c(OC)c2)[C@@H]1OC | – | 79.4 µM (active)
COc1cc(Cc2cnc(N)nc2N)cc(OC)c1OC | 1.94% | –

Experiment: Cell Viability - LYMP2-006 (AID 978); also: nearly all actives have a fitted effect of over 60% in size; also: potency is read from the fitted curve at half-maximal effect; as to activity change, negative = cytotoxicity: % is scaled to controls: 0 for no effect and ±100 for the full control effect
Settings: LYMP2-006 lymphoblastoid cell viability, qHTS; series mostly up to 92.2 µM; activity change, negative = cytotoxicity: at the top concentration
How it was run: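 Concentration-dependent loss of intracellular ATP in a human lymphoblastoid line after 24 hr treatment at 37 C was measured by CellTiter-Glo luminescence, with AC50 values obtained from standard Hill-equation modelling.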

Compound | activity change, negative = cytotoxicity | Potency
NC(=Nc1ccccc1)Nc1ccccc1 | -2.96% | –
CN=C(NC#N)NCCSCc1nc[nH]c1C | 3.12% | –
COc1ccc(CN(CCN(C)C)c2ccccn2)cc1 | -1.6% | –
CCCCOCCOCCOCc1cc2c(cc1CCC)OCO2 | -1.11% | –
Nc1nc(N)c2nc(-c3ccccc3)c(N)nc2n1 | -25.6% | –
NC(=O)N1c2ccccc2C=Cc2ccccc21 | -0.657% | –
O=c1[nH]c(=O)n([C@H]2C[C@H](O)[C@@H](CO)O2)cc1Br | -5.88% | –
Nc1ncn([C@@H]2O[C@H](CO)[C@@H](O)[C@H]2O)c(=O)n1 | – | 15.8 µM (active)
CCCCNC(=O)NS(=O)(=O)c1ccc(C)cc1 | 6.42% | –
COc1cc(Cc2cnc(N)nc2N)cc(OC)c1OC | -24% | –

Reference: PubChem BioAssay (NCATS)
